# L3MBTL1 inh: L3MBTL1 (human) inhibition | actives 0.66% (n = 230,000) | Potency, µM (doses to about 57.1 µM), most hits filed as inhibitors | AlphaScreen L3MBTL1–H3K9me1 peptide binding | AID 485360 | Q9Y468; also: nearly all actives have a fitted effect of over 60% in size
#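 L3MBTL1 50 nM + b-AHA-H3(1-15)K9me1 75 nM, 30 min RT; compound added, 30 min RT; streptavidin donor/Ni-chelate acceptor beads 10 ug/mL each final, 30 min RT dark; AlphaScreen read.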
# BAZ2B block: inhibitors of human BAZ2B bromodomain; Q9UIF8; AlphaScreen BAZ2B-H3K14Ac peptide displacement; Potency, µM (top dose mostly 114 µM), usual class: inhibitors; actives 4.4% (n = 360,000); AID 504333; also: nearly all actives have a fitted effect of over 60% in size
# Target sequence (Q9UIF8 whole entry, looked up): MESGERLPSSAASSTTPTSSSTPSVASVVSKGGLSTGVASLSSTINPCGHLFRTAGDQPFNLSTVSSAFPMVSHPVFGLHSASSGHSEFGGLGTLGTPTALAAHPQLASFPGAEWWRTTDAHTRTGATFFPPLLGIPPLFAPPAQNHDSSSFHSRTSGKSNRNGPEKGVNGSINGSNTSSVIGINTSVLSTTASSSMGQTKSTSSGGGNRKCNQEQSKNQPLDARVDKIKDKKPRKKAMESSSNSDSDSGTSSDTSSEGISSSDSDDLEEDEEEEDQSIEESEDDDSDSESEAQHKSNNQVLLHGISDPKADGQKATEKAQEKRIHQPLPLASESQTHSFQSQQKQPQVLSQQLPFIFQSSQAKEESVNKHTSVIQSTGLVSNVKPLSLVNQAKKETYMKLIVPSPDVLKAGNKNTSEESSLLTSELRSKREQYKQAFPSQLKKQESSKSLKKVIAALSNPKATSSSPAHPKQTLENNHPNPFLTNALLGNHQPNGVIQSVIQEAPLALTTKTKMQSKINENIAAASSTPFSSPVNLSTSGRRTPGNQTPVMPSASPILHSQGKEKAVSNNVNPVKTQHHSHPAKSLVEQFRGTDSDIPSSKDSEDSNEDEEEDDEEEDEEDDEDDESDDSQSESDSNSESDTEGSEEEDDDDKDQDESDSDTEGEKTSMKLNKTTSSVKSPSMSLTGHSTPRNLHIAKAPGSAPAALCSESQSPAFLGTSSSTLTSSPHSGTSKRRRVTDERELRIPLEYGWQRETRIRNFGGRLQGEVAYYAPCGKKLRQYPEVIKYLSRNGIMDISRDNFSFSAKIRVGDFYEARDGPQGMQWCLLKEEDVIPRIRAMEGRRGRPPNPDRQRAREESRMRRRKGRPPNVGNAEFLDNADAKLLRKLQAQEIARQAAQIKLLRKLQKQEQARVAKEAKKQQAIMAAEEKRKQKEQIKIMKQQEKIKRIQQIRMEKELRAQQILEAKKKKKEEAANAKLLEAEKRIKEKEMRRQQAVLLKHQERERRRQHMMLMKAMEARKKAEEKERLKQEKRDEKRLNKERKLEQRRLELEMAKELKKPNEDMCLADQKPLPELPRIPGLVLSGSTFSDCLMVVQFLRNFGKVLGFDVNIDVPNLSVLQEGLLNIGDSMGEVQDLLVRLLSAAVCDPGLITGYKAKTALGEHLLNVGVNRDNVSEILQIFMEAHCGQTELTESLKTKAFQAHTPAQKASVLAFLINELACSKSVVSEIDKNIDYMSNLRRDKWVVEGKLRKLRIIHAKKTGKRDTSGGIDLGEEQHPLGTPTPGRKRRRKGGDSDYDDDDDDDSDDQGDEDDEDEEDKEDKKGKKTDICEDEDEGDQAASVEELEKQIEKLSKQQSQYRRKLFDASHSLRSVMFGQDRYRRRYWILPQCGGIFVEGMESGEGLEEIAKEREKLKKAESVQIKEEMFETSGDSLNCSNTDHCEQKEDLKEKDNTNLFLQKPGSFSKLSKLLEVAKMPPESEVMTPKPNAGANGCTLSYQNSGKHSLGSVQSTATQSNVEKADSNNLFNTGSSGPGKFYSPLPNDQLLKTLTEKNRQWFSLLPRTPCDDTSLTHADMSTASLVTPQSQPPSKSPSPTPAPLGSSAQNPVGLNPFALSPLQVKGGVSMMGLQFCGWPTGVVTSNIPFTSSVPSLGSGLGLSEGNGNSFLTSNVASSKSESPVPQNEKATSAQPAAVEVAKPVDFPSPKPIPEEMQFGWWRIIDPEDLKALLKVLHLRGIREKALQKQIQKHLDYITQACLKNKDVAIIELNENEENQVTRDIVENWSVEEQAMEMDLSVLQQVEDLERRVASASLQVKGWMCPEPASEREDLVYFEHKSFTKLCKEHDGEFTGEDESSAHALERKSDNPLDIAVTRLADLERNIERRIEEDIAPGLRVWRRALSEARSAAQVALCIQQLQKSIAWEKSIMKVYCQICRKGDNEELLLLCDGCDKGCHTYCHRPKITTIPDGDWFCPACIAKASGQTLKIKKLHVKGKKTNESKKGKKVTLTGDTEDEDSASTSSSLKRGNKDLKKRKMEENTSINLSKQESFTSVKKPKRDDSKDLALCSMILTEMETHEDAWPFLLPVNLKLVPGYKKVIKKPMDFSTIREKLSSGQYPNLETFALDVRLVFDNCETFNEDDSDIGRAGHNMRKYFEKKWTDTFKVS
#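 BAZ2B (50 nM) with biotin-H3(5-23)K14Ac peptide (50 nM) in PBS pH 7.4, 0.01% Tween-20, preformed 30 min, then compound 30 min at room temperature; top concentration 110uM. AlphaScreen streptavidin donor/nickel chelate acceptor beads (10 ug/mL final), 20 min dark, signal read.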
# G9a block: G9a (human) methyltransferase inhibition; Potency, µM (top dose mostly 102 µM), usual class: inhibitors; actives 8.8% (n = 350,000); G9a H3K9 monomethylation, AlphaScreen, 2 h; AID 504332; Q96KQ7; also: nearly all actives have a fitted effect of over 75% in size
#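 Signal arises when biotinylated H3K9 peptide, once monomethylated, bridges streptavidin donor and antibody-captured acceptor beads. Enzyme at 20 nM was preincubated 15 min with test compounds; peptide 500 nM and SAM 20 uM then reacted for 2 h.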
# JMJD2A Tudor: JMJD2A Tudor domain (human) inhibition. O75164. AlphaScreen JMJD2A-Tudor / H3K4me3 peptide binding. Potency, µM (titrated, usually from 114 µM), actives largely listed as inhibitors. actives 4.4% (n = 390,000). AID 504339; also: nearly all actives have a fitted effect of over 50% in size
# Sfp PPTase inh: inhibitors of Bacillus subtilis Sfp phosphopantetheinyl transferase. Biochemical Sfp PPTase activity, qHTS. actives 3.5% (n = 310,000). Potency, µM, most hits filed as inhibitors. AID 1490. Q9F4F7;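 also: the enzyme is Sfp with the accession as filed and its product quenches rhodamine fluorescence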
#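 With Hepes-Na pH 7.6 buffer containing 10 mM MgCl2, Sfp (15 nM) modified BHQ-2-YbbR (12.5 uM) using rhodamine-CoA (5 uM). Two reads 30 minutes apart at 525/598 nm yielded each well's rate.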
# HP1b chromo inh: HP1-beta chromodomain-methylated histone interaction inhibition; P83916; AlphaScreen HP1-beta / biotin-H3K9me3 peptide binding; Potency, µM (series often up to 114 µM), actives largely listed as inhibitors; actives 0.56% (n = 390,000); AID 540317; also: nearly all actives have a fitted effect of over 70% in size
#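 Compound inhibition of the preformed complex between 50 nM HP1-beta and 50 nM biotinylated H3K9me3 peptide was read by AlphaScreen. Buffer was PBS pH 7.4 with 0.01% Tween-20. Incubations ran 30 min at room temperature, with 10 ug/mL donor/acceptor beads.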
# A number is an active result; i = inactive; ? = inconclusive; nt = no result shown; ! = not active in a repeat; [ ] = dose if it differs, or a comment. In the library only some 12% were active in any assay of this set; here they are far more common. Calls follow the shape of the dose curve; as a rule, active = well fitted curve in the direction sought with a large enough effect; inconclusive = small, poorly fitted or top-dose-only effect, or another doubt; inactive = no such curve, though single readings can be large; an effect the other way counts as inactive or inconclusive.
SMILES,L3MBTL1 inh,BAZ2B block,G9a block,JMJD2A Tudor,Sfp PPTase inh,HP1b chromo inh
CC(C)C[C@@H](CC(=O)N[C@@H](CCCN)CC(=O)N[C@@H]1CCNC[C@H]1C(=O)N[C@H](CC(=O)N[C@@H](CCC(=O)O)CC(=O)O)Cc1c[nH]c2ccccc12)NC(=O)[C@@H]1CNCC[C@H]1N,nt,nt,nt,nt,i,nt
CC1C(=O)N2CCCc3cc(NC(=O)C(=O)NCCc4c[nH]c5ccccc45)cc1c32 (stereo unspecified),i,i,28.2µM,?,nt,i
C=CCn1c(O)c(N=NC(=S)Nc2ccccc2F)c2cc(S(=O)(=O)N3CCOCC3)ccc21,nt,i,?,i,i,i
CN1CCc2c(n(CC(O)CNCc3ccccc3)c3ccccc23)C1=O (stereo unspecified),i,i,50µM,i,i,i
COc1ccccc1-c1nn(CCC(=O)Nc2ccc(C)cc2)c2nc(C)cc(C)c12,nt,i,i,i,nt,i
COc1ccc(C2c3c(oc4ccccc4c3=O)C(=O)N2CCN2CCOCC2)cc1OC (stereo unspecified),nt,nt,nt,i,nt,i
CCCNC(=O)c1nnsc1S(=O)(=O)c1ccc(Cl)cc1,i,i,12.6µM,i,12.6µM,i
COc1ccc(N2CCN(C(=O)c3cc4c(-c5cccc(OC)c5)nn(C)c4s3)CC2)cc1,nt,25µM,?,40µM,i,?
CCN(CC)c1ccc(/C=N/N=C(c2ccccc2)c2ccccc2)c(O)c1,i,?,?,?,i,i
CCOC(=O)c1c(-c2ccc(C)cc2)csc1NC(=O)c1cc(=O)c2cc(C)cc(C)c2o1,nt,i,7.08µM,i,nt,?
C/C(=N\NC(=O)C1CC1)c1ccc(Cl)c(Cl)c1,nt,i,i,i,i,i
CN(C)c1cccc(C(=O)NN2C(=O)NC3(CCCCC3)C2=O)c1,?,i,i[12.7 µM],i,nt,i
Cc1cc(-c2sccc2C)nc(-n2cccc2)n1,i,i,i[12.7 µM],i,i,i
COc1ccc(OC)c(C2C(C(=O)Nc3ccc(C)cc3)=C(C)Nc3nnnn32)c1 (stereo unspecified),nt,i,i,i,nt,i
COc1cccc2c1cc1c(=O)n(CC(=O)O)nc(C)n12,nt,i,i,i,nt,i
C/C(=N\NC(=O)COc1ccc(C(C)(C)C)cc1)c1ccc(N2CCOCC2)cc1,i,i,10µM,i,i,i
COc1ccc(S(=O)(=O)N2CCN(C3CC4CCC3C4)CC2)cc1 (stereo unspecified),nt,i,22.4µM,3.16µM,i,i
CCCSC1=N/C(=C\c2ccc([N+](=O)[O-])o2)C(=O)S1,?,12.6µM,?,11.2µM,39.8µM,35.5µM
O=C(Cn1ncn2c(cc3sccc32)c1=O)NCCc1ccccc1,nt,i,i,i,nt,i
COc1ccccc1NC(=O)C1=C(C)NC(=O)NC1c1ccccc1[N+](=O)[O-] (stereo unspecified),i,nt,12.6µM,i,3.55µM,i
Cc1cc(C)c2sc(N(CCCN(C)C)C(=O)CN3C(=O)c4ccccc4C3=O)nc2c1,i,?,50µM,i[11.4 µM],i,i
CC(C)CC(=O)Nc1ccc(C(=O)COc2ccc(-c3nnco3)cc2)cc1,i,i,i,79µM,i,i
COCCCN1C(=O)C(=O)/C(=C(/O)c2ccc(OC(C)C)cc2)C1c1ccncc1 (stereo unspecified),i,?,45µM,i,i,i
N#C/C(=C\N1CCOCC1)c1ccccc1,nt,i,i[12.7 µM],i,i,i
CC(C)CC(OC(=O)c1cccs1)C(=O)NCc1ccco1 (stereo unspecified),i,i,13µM,i,?,i
Cc1ccc2c(c1)/C(=C/c1ccc(F)cc1)C(=O)N2,nt,i,i,?,i,i
Cc1cccc(C)c1NC(=O)CN(Cc1ccc(Br)cc1)S(=O)(=O)c1ccccc1,nt,i,i,i,nt,i
Cn1ncc(N=Cc2c(O)ccc3ccccc23)c1C(=O)Nc1cccc(Cl)c1,i,50µM,7.9µM,?,?,i
